PAFAH1B2 FP inh: blocks human PAF acetylhydrolase 1b catalytic subunit 2 | inhibition, % at 3.39 µM | actives 1.2% (n = 340,000) | P68402 | recombinant PAFAH1B2, FP-rhodamine activity probe, fluorescence polarization | AID 492953;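 active means inhibition above the mean of all tested compounds plus 3 SD, cut at about 24% in these data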
Target sequence (P68402 whole entry, looked up): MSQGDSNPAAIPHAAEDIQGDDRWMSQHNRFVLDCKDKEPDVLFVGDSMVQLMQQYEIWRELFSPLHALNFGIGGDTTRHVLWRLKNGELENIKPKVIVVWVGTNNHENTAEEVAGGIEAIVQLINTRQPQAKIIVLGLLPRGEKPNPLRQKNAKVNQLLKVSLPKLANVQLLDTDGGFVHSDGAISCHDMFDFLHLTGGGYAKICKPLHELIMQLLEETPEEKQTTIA
PAFAH1B3 FP inh: PAFAH1B3 (human) inhibition. recombinant PAFAH1B3, FP-rhodamine probe, fluorescence polarization. inhibition, % at 3.39 µM. actives 0.28% (n = 340,000);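 active means inhibition above the screen-wide average of all tested compounds plus 3 SD, cut at about 25% in these data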
PAFAH2 inh: PAFAH2 (human) inhibition; Q99487; recombinant PAFAH2, FP-rhodamine activity probe, fluorescence polarization; inhibition, % at 3.39 µM; actives 0.99% (n = 340,000); AID 492956;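 active means inhibition above the mean over all tested compounds plus 3 SD, cut at about 30% in these data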;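 further: inhibitors block probe labeling of enzyme so polarization drops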
PP5 inh: PP5 (human) phosphatase inhibition. P53041. actives 0.18% (n = 320,000). inhibition, % at 6.7 µM. purified PP5c, OMFP substrate fluorescence;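 active means inhibition above the campaign's mean inhibition across all tested compounds plus 3 SD, cut at about 9.5% in these data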
pPAFAH FP inh: pPAFAH (human) enzyme inhibition; Q13093; recombinant pPAFAH, FP-rhodamine probe fluorescence polarization; inhibition, % at 3.39 µM; actives 1.5% (n = 330,000);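 active means inhibition above the mean inhibition across the screen plus 3 SD, cut at about 25% in these data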;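 further: inhibitors block binding of the rhodamine activity-based probe so polarization drops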
Fh CTSL1 inh: blocks F. hepatica cathepsin L1 in PFM18AAP counter-screen. recombinant F. hepatica cathepsin L1, Z-Leu-Arg-MCA fluorescence. inhibition, % at 5.96 µM. actives 0.49% (n = 300,000);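 active means inhibition above the mean of all tested compounds plus 3 SD, set per screening campaign, cut at about 17% in these data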
Numbers stand for hits; - = inactive; . = not tested or not shown. Compounds with a hit are over-represented: about 3% of the library has one in this group of screens.

SMILES	PAFAH1B2 FP inh	PAFAH1B3 FP inh	PAFAH2 inh	PP5 inh	pPAFAH FP inh	Fh CTSL1 inh
COC(=O)C1(Cc2cc(-c3ccc([N+](=O)[O-])cc3)no2)CCN(C(=O)OC(C)(C)C)CC1	-	-	-	-	-	-
COC(=O)c1c(C)[nH]c(C(=O)COC(=O)CCNS(=O)(=O)c2cccc(C(F)(F)F)c2)c1C	-	-	-	-	33	.
CCCN1C(=O)/C(=C2/C=Cc3ccccc3N2CC)SC1=S	-	-	-	-	-	-
OC(c1ccc(F)cc1)(C1CCCCC1)C(CN1CCOCC1)c1ccccc1 (configuration not stated)	35	-	-	-	-	-
CCCc1cc(C(=O)Nc2ccc(CC)cc2)no1	-	-	-	-	-	-

Assay outcomes from PubChem.
